# Among all 170,000 compounds or so, about 900 (0.53%) were called active.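 Rule for the calls: active = relative growth at most 50% at the other temperature and 20+ points below 30 °C, or under 10% at both; inactive = the rest, inconclusive results apart.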 The full list was thinned out, with actives kept by preference.
# Test: Staphylococcus aureus RN4220 growth blockers – two temperatures, LtaS inhibitor project, primary screen (AID 720641)
# Conditions: S. aureus RN4220 growth, OD600, 20 h, 42 °C, stronger effect = lower value
SMILES,relative growth,relative growth (measured here: growth at 30 °C) [%]
O=C(Cn1cc(/C=C2/C(=O)NC(=O)N(Cc3ccco3)C2=O)c2ccccc21)NCC1CCCO1 (stereo not given),98.4% (inactive),86.3
CN(C)c1ccc(/C=C2/C(=O)C3CCN2CC3)cc1,112% (inactive),95.5
CN1C(=O)C(C(=O)O)C2CC1Oc1ccccc12 (stereo not given),91.5% (inactive),72.8
Cc1cc(N2CCNCC2)nc(C)n1,91.3% (inactive),82.9
[C-]#[N+]c1ccc(Cl)cc1C(C)S(=O)(=O)c1ccc(C)cc1 (stereo not given),4.29% (active),7.07
